Source: article PMC5540273 (PLoS ONE, 2017)

How the values were obtained:
Conditions in all cases: concentration: 1 μM, replicates: in singlicate; n = 1
DMPK2 = system: T1, DMPK2
T1 construct: gene CDC42BPG

DMPK = system: DMPK
DRAK1 = system: T2, DRAK1
T2 construct: gene STK17A

DRAK2 = system: T3, DRAK2
T3 construct: gene STK17B

DYRK1A = system: DYRK1A
DYRK1B = system: DYRK1B
DYRK2 = system: DYRK2
EGFR = system: EGFR
EIF2AK1 = system: EIF2AK1
EPHA1 = system: EPHA1
EPHA2 = system: EPHA2
EPHA3 = system: EPHA3
EPHA4 = system: EPHA4
EPHA5 = system: EPHA5
EPHA6 = system: EPHA6
EPHA7 = system: EPHA7
EPHA8 = system: EPHA8
EPHB1 = system: EPHB1
EPHB2 = system: EPHB2
EPHB3 = system: EPHB3
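Further: KINOMEscan kinase panel screen.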

Compound	%Inh (DMPK2)	%Inh (DMPK)	%Inh (DRAK1)	%Inh (DRAK2)	%Inh (DYRK1A)	%Inh (DYRK1B)	%Inh (DYRK2)	%Inh (EGFR)	%Inh (EIF2AK1)	%Inh (EPHA1)	%Inh (EPHA2)	%Inh (EPHA3)	%Inh (EPHA4)	%Inh (EPHA5)	%Inh (EPHA6)	%Inh (EPHA7)	%Inh (EPHA8)	%Inh (EPHB1)	%Inh (EPHB2)	%Inh (EPHB3)
Cn1cnc2c(N)ncnc21 [SKF-97623]	0%	0%	8%	0%	0%	36%	0%	13%	0%	0%	0%	0%	0%	9%	0%	0%	0%	0%	0%	0%
O=c1cc(N2CCOCC2)nc2n(Cc3ccccc3F)ccn12 [GSK2297428]	0%	0%	0%	0%	6%	0%	9%	18%	0%	3%	21%	0%	5%	0%	0%	3%	9%	5%	0%	7%
CS(=O)(=O)CCNCc1nc(-c2ccc3ncnc(Nc4ccc(OCc5ccccc5)c(Cl)c4)c3c2)cs1.Cl [GW582764]	0%	0%	4%	0%	19%	0%	0%	–	0%	8%	10%	0%	0%	0%	7%	0%	8%	0%	0%	11%
O=C1NC(=O)C(c2ccc(Cl)cc2)=C1Nc1cccc(Cl)c1 [SB-317651]	0%	0%	4%	0%	15%	52%	1%	20%	4%	0%	8%	0%	0%	1%	0%	0%	0%	0%	20%	0%
Nc1cccc(-c2ccc3c(N)n[nH]c3c2)n1 [GSK2192730]	0%	0%	68%	0%	25%	21%	52%	0%	0%	14%	0%	4%	5%	0%	0%	8%	8%	9%	0%	1%
COc1nccc(-c2c(-c3ccc(F)cc3)ncn2CCCN2CCOCC2)n1 [SB-282852]	0%	8%	0%	0%	0%	61%	10%	8%	8%	0%	0%	10%	0%	0%	0%	0%	0%	0%	0%	0%
CC(=O)c1cccc(NC(=O)NC2CCN(c3ccnc(Nc4ccc(F)cc4)n3)C2)c1 (stereo not drawn) [GSK1379710]	6%	0%	6%	0%	0%	27%	17%	18%	0%	7%	0%	19%	6%	0%	7%	6%	14%	8%	11%	7%
Cc1c(Cn2c(C)c(C)n3c(=O)cc(N4CCOCC4)nc23)cccc1C(F)(F)F [GSK2328680]	0%	0%	7%	0%	4%	2%	6%	11%	0%	20%	17%	0%	1%	0%	0%	4%	7%	0%	0%	2%
